# Hit rate of the full screen: of about 310,000 compounds, about 3,600 (1.2%) were called active. The sample holds actives, similar compounds and a random draw of the others, so the mix is not that of the screen.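 The calls were made as follows: active = ratio plate-corrected score three or more library SD toward inhibition, starting fluorescence score within five deviations; inactive = the rest.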
# Biological target: Anoctamin-1 (Mus musculus) (UniProt Q8BHY3)
# Assay: blockers of mouse ANO1 Ca-activated Cl channel – cell-based, HTS, primary screen (AID 588511);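 as to normalized B-score (activity score, 25-100; higher = stronger inhibition): score derived from kinetic fluorescence span divided by baseline fluorescence per well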
# Conditions: HEK293 TMEM16A/YFP iodide influx fluorescence, ionomycin; at 10 µM
# Anoctamin-1 (Mus musculus), sequence (Q8BHY3 whole entry, looked up): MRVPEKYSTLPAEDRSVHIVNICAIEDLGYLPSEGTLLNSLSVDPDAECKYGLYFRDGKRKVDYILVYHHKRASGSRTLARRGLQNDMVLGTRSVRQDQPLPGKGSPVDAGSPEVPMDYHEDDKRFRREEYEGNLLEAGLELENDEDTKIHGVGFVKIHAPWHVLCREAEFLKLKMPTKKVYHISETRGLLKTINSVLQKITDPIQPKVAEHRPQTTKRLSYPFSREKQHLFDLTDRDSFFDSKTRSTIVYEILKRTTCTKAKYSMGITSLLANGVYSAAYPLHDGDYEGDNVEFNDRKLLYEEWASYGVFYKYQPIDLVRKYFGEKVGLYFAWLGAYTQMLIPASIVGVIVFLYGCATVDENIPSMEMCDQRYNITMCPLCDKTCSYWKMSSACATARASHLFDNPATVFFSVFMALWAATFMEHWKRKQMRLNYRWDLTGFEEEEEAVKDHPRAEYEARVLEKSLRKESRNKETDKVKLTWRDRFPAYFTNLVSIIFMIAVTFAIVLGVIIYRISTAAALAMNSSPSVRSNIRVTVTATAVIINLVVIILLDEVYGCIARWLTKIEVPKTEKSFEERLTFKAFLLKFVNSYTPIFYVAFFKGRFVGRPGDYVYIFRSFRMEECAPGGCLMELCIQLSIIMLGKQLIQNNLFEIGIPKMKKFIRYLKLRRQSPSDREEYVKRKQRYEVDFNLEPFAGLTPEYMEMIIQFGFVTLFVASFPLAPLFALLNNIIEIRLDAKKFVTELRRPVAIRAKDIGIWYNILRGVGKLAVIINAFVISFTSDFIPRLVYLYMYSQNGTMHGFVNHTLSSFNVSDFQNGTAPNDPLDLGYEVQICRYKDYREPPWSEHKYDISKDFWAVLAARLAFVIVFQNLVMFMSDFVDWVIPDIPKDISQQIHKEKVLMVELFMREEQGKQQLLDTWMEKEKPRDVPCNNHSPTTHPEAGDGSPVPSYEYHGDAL
row,Compound,"normalized B-score (activity score, 25-100; higher = stronger inhibition)"
1,Cc1ccc(-n2ncc3c(=O)[nH]cnc32)c(C)c1,inactive
2,COc1ccc(Cc2nnc(SCC(=O)c3cccc([N+](=O)[O-])c3)n2C)cc1,inactive
3,O=C(COC(=O)c1ncc(Cl)c(Cl)c1Cl)NNC(=O)c1ccccc1,inactive
4,COc1ccccc1CNC(=O)CNC(=O)c1cn(-c2ccccc2OC)c(=O)c2ccccc12,inactive
5,Cc1occc(=O)c1OCc1ccc(F)cc1,inactive
6,O=C(Nc1ccc(-c2ccc3nncn3n2)cc1)C1CCCCC1,inactive
7,CC1CCCCN1C(=O)Cn1c(=O)oc2cc(S(=O)(=O)N3CCCCC3)ccc21 (centres undefined),inactive
8,CCC(C)NCCOCCOc1ccc(Br)cc1C (centres undefined),inactive
9,CCCCC(=O)Nc1ccccc1N1CCN(c2ccc(F)cc2)CC1,inactive
10,CCCOn1c(-n2nc(C)cc2C)nc2ccccc2c1=O,inactive
11,S=C(NCc1ccco1)Nc1ccc2c(c1)OCCO2,inactive
12,C=CCn1c(SCC(=O)Nc2nc3ccccc3s2)nnc1-c1ccccc1O,100 (active)
13,Oc1cc2c(cc1O)CN(C(=S)NCCc1ccc(Cl)cc1)CCC2,25 (active)
14,O=C(COc1cc(Cl)c(Cl)cc1Cl)NC(=O)NC1CCCC1,inactive
15,C=CCNC(=O)C1CC2c3ccccc3C1c1ccccc12 (centres undefined),inactive
16,COc1ccc(CCN2CC(C(=O)NCCN3CCNC3=O)CCC2=O)cc1 (centres undefined),inactive
17,Nc1nc(-c2ccccc2)cc(-c2ccccc2)n1,inactive
18,COc1ccc(CCNC(=O)C2CCCN2C(=O)Nc2ccccc2)cc1OC (centres undefined),inactive
19,Cc1nc(CNS(=O)(=O)c2ccc(Oc3ccccc3)cc2)cs1,100 (active)
20,CCCOc1ccc(Cc2c(Cl)nc(SC)nc2NC)cc1,100 (active)
21,CSc1ccccc1OCc1cc(C(=O)N2C[C@H]3CC[C@H]2C3)no1,inactive
22,CC(=O)Nc1ccc(S(=O)(=O)Nc2cc(C)cn(Cc3ccc(C)cc3)c2=O)cc1,inactive
23,COc1ccc(C(C#N)(CC(=O)O)c2cnccn2)cc1OC (centres undefined),inactive

row,Compound,"normalized B-score (activity score, 25-100; higher = stronger inhibition)"
1,CC(C)/C=N/NC(=O)c1cc(Br)ccc1O,inactive
2,Cc1ccc(CNC(=O)c2ccc(CS(=O)Cc3cccc(Cl)c3)o2)cc1 (centres undefined),inactive
3,COc1cc(NC(=O)C2=CC(c3ccc(C)cc3)=NS(=O)(=O)N2C)cc(OC)c1OC,inactive
4,Fc1ccccc1CNC(=S)Nc1ccc(Cl)cc1,inactive
5,c1ccc(-c2nnc(SCc3nc4ccccc4[nH]3)o2)cc1,25 (active)
6,Cc1ccc(S(=O)(=O)N[C@@H](Cc2ccccc2)C(=O)N2CCC(C(=O)N[C@H](C(=O)O)C(C)O)CC2)cc1 (some centres undefined),inactive
7,C=CCn1c2ccccc2c2nnc(SCc3[nH]c(=O)[nH]c3C(=O)CCCCC(=O)OCC)nc21,inactive
8,Cc1ccnc(NC(=O)C2CCN(S(=O)(=O)c3c(C)c(C)cc(C)c3C)CC2)c1,inactive
9,N#CCSc1nc2c(c(=O)n1Cc1ccccc1)C1(CCCC1)Cc1ccccc1-2,inactive
10,CC(C)NC(=O)/C(C#N)=C\c1ccc(N(C)C)c(Br)c1,inactive
11,Cc1nc(SCC(=O)N2CCc3ccccc3C2)c2c(C)c(C)sc2n1,100 (active)
12,CCCOc1ccc(Cc2c(O)nc(SC)[nH]c2=O)cc1C,inactive
13,Cc1ccc(C2C3=C(Nc4[nH]n(-c5ccccc5)c(=O)c42)c2ccccc2C3=O)cc1 (centres undefined),inactive
14,COc1cc(OC)cc(C(=O)NNC(=O)CNC(=O)c2ccc(Br)o2)c1,inactive
15,OCCn1c(-c2ccccc2)csc1=Nc1ccccc1,25 (active)
16,CSc1nnc2c(n1)OC(c1cn(C)c3ccccc13)N(C(C)=O)c1ccccc1-2 (centres undefined),inactive
17,Cc1ccc(S(=O)(=O)NC2CCCCCC2)cc1C(N)=O,inactive
18,Cc1ccc(NC(=O)c2nc[nH]c2C(=O)N[C@@H](CCCCNC(=O)OC(C)(C)C)C(=O)OC(C)(C)C)cc1,inactive
19,COc1ccccc1-n1c(SCC(=O)Nc2cccc(C(=O)O)c2)nnc1-c1ccccc1O,inactive
20,COc1ccccc1NC(=O)CCCc1c[nH]c2ccccc12,inactive
21,O=C(NCCc1c[nH]c2ccc(Cl)cc12)c1ccc([N+](=O)[O-])cc1,inactive
22,Cc1ccccc1CN1CCNC(=O)C1CC(=O)NCCC1=CCCCC1 (centres undefined),inactive
23,C[C@@H]1NC(=O)c2cc([N+](=O)[O-])cc(F)c2NCCC[C@@H](C(N)=O)NC(=O)[C@H](CC(N)=O)NC1=O,inactive

row,Compound,"normalized B-score (activity score, 25-100; higher = stronger inhibition)"
1,O=C(NCCS(=O)(=O)c1ccc(Br)cc1)c1ccccc1Cl,inactive
2,Cc1ccc(N2CC(C(=O)N3CCC4(CC3)CC(=O)c3ccccc3O4)CC2=O)cc1C (centres undefined),inactive
3,CCCCN1C(N)=NC[C@@H]1Cc1ccccc1,inactive
4,Cc1nc(CNS(=O)(=O)c2cccnc2)cs1,inactive
5,COC(=O)c1ccc(OC(=O)c2nn(C)cc2Cl)c(OC)c1,inactive
6,CC1CCCCC1NC(=O)c1cc(=O)[nH]c2ccccc12 (centres undefined),inactive
7,Cn1c2c(c(=O)n(C)c1=O)C(c1cccc([N+](=O)[O-])c1)Nc1ccccc1O2 (centres undefined),inactive
8,Cc1cccc(-c2c(NC(=O)c3ccco3)oc3ccc(Cl)cc3c2=O)c1,inactive
9,Cc1ccc(C)c(N2CCN(C(=O)CCc3nc4ccccc4[nH]3)CC2)c1,inactive
10,NS(=O)(=O)c1ccc(CCNC(=O)c2ccc(Cl)cc2[N+](=O)[O-])cc1,inactive
11,CNC(=O)c1[nH]cnc1C(=O)N[C@@H](CC(C)C)C(=O)OCc1ccccc1,25 (active)
12,CCCCn1ccnc1C(=O)c1cccc(S(=O)(=O)N2c3ccccc3CC2C)c1 (centres undefined),25 (active)
13,CCC1CCCCN1C(=S)Nc1ccc(SC(F)F)cc1 (centres undefined),inactive
14,O=C(NCCc1ccc2c(c1)OCCO2)c1cc2ccccc2o1,100 (active)
15,O=C(Nc1ncc([N+](=O)[O-])s1)C1COc2ccccc2O1 (centres undefined),25 (active)
16,COc1ccc2[nH]cc(/C=C(/C#N)S(=O)(=O)c3ccccc3)c2c1,100 (active)
17,CCCCCCCCCCCCN1C(=O)CSC1c1cccnc1 (centres undefined),25 (active)
18,CCN(CC)S(=O)(=O)c1ccc(N(C)CCc2ccc(OC)c(OC)c2)nc1,inactive
19,Cc1cc(-c2ccc(C)c(S(=O)(=O)NC(C)Cc3ccco3)c2)on1 (centres undefined),inactive
20,Cc1ccc(S(=O)(=O)N2[C@@H](c3cccc(Cl)c3)C(C(=O)O)=CC[C@H]2c2ccc(Cl)c(Cl)c2)cc1,100 (active)
21,O=C(CSCc1ccc(Cl)cc1)N1CCCCC1,inactive
22,CCc1ccc(C2C(C#N)=C(N)N(N3CCOCC3)C3=C2C(=O)CC(C)(C)C3)s1 (centres undefined),inactive
23,CC(=O)NCCC(=O)Nc1nc(-c2ccc3c(c2)OCCO3)cs1,inactive
